Among all 1,400 compounds or so, fewer than 10 were called active. Inconclusive results (about 11%) are left out. Calls follow the shape of the full dose curve. The list is a sample of the results.

The assay is described as follows: Assay for Inhibitors of Influenza NS1 Protein Function: Hit Validation. As to conditions: influenza NS1 function cell assay, 15-point titration; series mostly up to 32.9 µM. The text has this:
NIH Chemical Genomics Center [NCGC]
NIH Molecular Libraries Probe Centers Network [MLPCN]
Assay Submitter (PI): Daniel Engel
Influenza is a world-wide public health problem and emerging forms of the virus have the potential to cause a pandemic of equal or greater magnitude to the outbreaks recorded in 1918, 1957 or 1968. Vaccine development is proceeding and there also exist two classes of anti-influenza compounds. However these therapeutic modalities are neither fully effective nor widely enough available to fulfill global needs. In addition their potential usefulness against newly emergent strains is not known. Efforts are needed to develop novel agents against influenza virus, including broad-spectrum agents. Identification of small molecules that inhibit NS1 function either directly or by interfering with specific cellular pathways may be a key to increasing our defense against the virus.
We have miniaturized and optimized a cell based assay in which NS1 from influenza A is expressed in the budding yeast S. cerevisiae. NS1 is a multi-functional protein that counters the host innate immune response and facilitates viral versus cellular gene expression. Expression of NS1 causes a pronounced slow growth phenotype in yeast due to its intrinsic molecular activities. Small molecules that suppress the slow growth phenotype can be identified by a straightforward growth recovery assay using optical density (OD) as the measurement. The same yeast strain not expressing NS1 was used as positive control in the yeast growth recovery assay. The present experiment attempted to confirm the activity of compounds observed in the primary screen.
The yeast S. cerevisiae control and NS1 expressing cells were kindly supplied by laboratory of Dr. Daniel Engel, University of Virginia. Yeast starter cultures were stored in single use aliquots at -80C.
1. Yeast culture medium per liter: 1.2 g Yeast Nitrogen Base (w/out amino acids and Ammonium Sulphate), 5.0g Ammonium Sulphate, 0.77g -URA DO (drop-out) Supplement, adjust pH to 6.0. Adjust to 2% glucose prior to inoculating with yeast.
2. Yeast assay medium: 1.2 g Yeast Nitrogen Base (w/out amino acids and Ammonium Sulphate), 5.0g Ammonium Sulphate, 0.77g -URA DO (drop-out) Supplement, adjust pH to 6.0. Adjust to 2% D-galactose prior to inoculating with yeast.
1. Inoculate 100 mls of yeast culture medium with 1 ml of frozen yeast aliquote. Incubate overnight at 30C, 250RPM.
2. Harvest overnight culture at 4000 RPM and wash pellet with 15 mls H2O 3x.
3. Re-suspend washed pellet in 10 mls of yeast assay medium.
4. Prepare a 1:100 dilution of re-suspended culture in yeast assay medium.
5. Dispense 3.5 ul per well of reagents in step 4 in columns 2-48 in a black clear bottom 1536 well plate.
6. Dispense 3.5 ul per well of yeast assay medium in column 1 only.
7. Transfer 23 nl of compound per well.
8. Dispense 3.5 ul per well of yeast assay medium in columns 1-48.
9. Read plate using Viewlux protocol for optical density 600 (OD600) using excitation filter 600nm.
As for `Cc1cccc(N=C2NN=C(c3c[nH]c4ccccc34)CS2)c1`, the call was inactive. For `Cc1ccc(-c2ccc(=O)n(CC(=O)NCCCN3CCCCC3)n2)cc1`, the outcome was inactive. The result for `CC(C)CCN(C(=O)c1csnn1)C(C(=O)NC1CCCC1)c1ccccc1` (stereo unspecified) reads “inactive”; that for `COc1ccccc1C(=O)Nc1ccnn1C1CCN(C(=O)C(C)(C)C)CC1`, “inactive”. For `COc1ccc(C(C(=O)NC2CCCCC2)N(C(=O)Cc2c[nH]c3ccccc23)c2ccccc2)cc1OC` (stereo unspecified), the compound was classed as inactive. Turning to `O=C1c2cccc(OCC(=O)N3N=C(c4cccs4)CC3c3ccc(F)cc3)c2CCN1Cc1ccccc1` (stereo unspecified), the compound was classed as inactive. As to `COc1cccc(OC)c1C(=O)Nc1nnc(C(C)C)s1`, the compound was called inactive. For the compound `Cn1c(CC(=O)Nc2ccccc2)nnc1SCC(=O)c1ccccc1`, the call was inactive.

Turning to `COc1cc2c(cc1NC(=O)CN1CCN(S(=O)(=O)c3ccc(F)cc3)CC1)oc1ccccc12`, the compound was called inactive. With `CCCc1cc(=O)[nH]c(SCC(=O)c2cc(C)n(CCC)c2C)n1`, the outcome was inactive.

Turning to `Cc1cccc([C@@H]2[C@@H]3C(=O)N(Cc4ccccc4)C(=O)[C@@H]3[C@]3(C)C(=O)N(c4ccc(Br)cc4)C(=O)N23)c1`, the compound was called inactive. As to `Nc1cccc(-c2cc(-c3ccccc3)nc(-c3cccc(N)c3)n2)c1`, the result was inactive. With `COc1ccc(S(=O)(=O)Nc2c(C)n(C)n(-c3ccccc3)c2=O)cc1`, the outcome was inactive. With `Cc1cccc(-n2c(SCC(=O)Nc3cccc(S(=O)(=O)NC4=NCCCCC4)c3)nc3ccccc3c2=O)c1C` the entry was “inactive”; with `O=C1NC(=O)N(CCc2ccc(F)cc2)C(=O)/C1=C/C=C/c1ccccc1`, “inactive”; with `COCCn1c(C)cc(C2=NNC(=Nc3ccc(F)cc3)SC2)c1C`, “inactive”. On to `CCOc1ccc(Nc2nc(Cl)nc(N3CCN(c4ccc(OC)cc4)CC3)n2)cc1`, for which the outcome was inactive. Take `COC(=O)c1c(NC(=O)c2cccs2)sc2c1CCCC2`: the compound was called inactive. Regarding `CC(C(=O)O)N1C(=O)c2cccc3cccc1c23` (stereo unspecified), the compound was classed as inactive.

For `COCCN1C(=O)c2oc3c(C)cc(C)cc3c(=O)c2C1c1cccc(O)c1` (stereo unspecified), the call was inactive. In the case of `Cc1cc2cc(CNC(=O)c3cccs3)ccc2[nH]1`, the outcome was inactive.

`COc1ccc(-n2c(C)cc(C(=O)CSc3nnc(-c4cccs4)o3)c2C)cc1`: the compound was classed as inactive. `Cc1ccc2c(c1)N(S(=O)(=O)c1cc(-c3cc(C)no3)ccc1C)CCO2`: the result was inactive.

Regarding `C1=C(N2CCOCC2)/C(=C/c2nc3ccccc3[nH]2)CC1`, the call was inactive. `Cc1ccccc1C(OCC(O)CN1CCCCC1CCO)c1ccccc1` (stereo unspecified): the compound was called inactive.

In the case of `CCc1ccc(S(=O)(=O)Nc2cc3c(cc2N2CCCCC2)n(C)c(=O)c(=O)n3C)cc1`, the compound was classed as inactive. As to `CC[C@@H](C)[C@@H](C(=O)N1CCN(C(=O)OC(C)(C)C)CC1)n1cc(CCC(=O)O)nn1`, the outcome was inactive. Turning to `N#Cc1c(-c2cccs2)nc(SCC(=O)c2ccc(Br)cc2)[nH]c1=O`, the outcome was inactive. Take `CN1CCN(C(=O)COc2ccc(C(C)(C)C)cc2Br)CC1`: the compound was called inactive. Turning to `CC(C)c1c(O)nc(SCCOc2ccc(Cl)cc2)[nH]c1=O`, the compound was classed as inactive. For the compound `Cc1cc(=O)[nH]c(SCc2cc(Cl)ccc2OC(F)F)n1`, the compound was called inactive. The result for `O=C(CSC1=Nc2ccccc2C2=NC(CC(=O)NCc3ccco3)C(=O)N12)NCc1ccco1` (stereo unspecified) reads “inactive”; that for `Cc1cc(C)c2cc(CN(Cc3nnnn3Cc3ccc(F)cc3)C3CCCC3)c(=O)[nH]c2c1`, “inactive”. Take `O=S(=O)(c1ccc(OCC(O)CN2CCN(c3ccccc3Cl)CC2)cc1)N1CCOCC1` (stereo unspecified): the call was inactive. With `COc1cccc(-n2c(SCC(=O)NC3CCCCC3)nc3n[nH]c(C)c3c2=N)c1`, the compound was called inactive. Take `CN(C)c1ccc(/C=C/C(=O)c2ccc(C(C)(C)C)cc2)cc1[N+](=O)[O-]`: the outcome was inactive. The result for `COc1ccc(-c2nc(CS(=O)CC(=O)NCc3ccccn3)c(C)o2)cc1` (stereo unspecified) reads “inactive”; that for `O=C(O)CC(Cn1cnnn1)c1ccccc1` (stereo unspecified), “inactive”. As to `C[C@@H](C(=O)Nc1ccc2ccccc2c1)[C@@H]1C[C@@]1(C)[C@@H](NC(=O)c1cccnc1)c1ccccc1`, the result was inactive.

Take `COC(=O)C1=C(C)N=C2SC(C)C(=O)N2C1/C=C/c1ccccc1` (stereo unspecified): the call was inactive. Take `CCCc1nc2ccccc2c(=O)n1NC(=O)c1c(O)c2ccccc2[nH]c1=O`: the compound was called inactive.

(Values after PubChem BioAssay AID492980 (National Center for Advancing Translational Sciences (NCATS), 2010).)
